Bioassay records deposited in PubChem BioAssay by National Center for Advancing Translational Sciences (NCATS).
MARV entry inh – inhibitors of Marburg virus binding or cell entry; Marburg virus pseudotyped entry inhibition, cell reporter; Potency, µM (doses to about 37.8 µM), most hits filed as inhibitors; 300,000 tested, 1.8% active; AID 540276; calls by dose curve; tested in HEK293 cells
Shiga inhibitor – blocks Shiga toxin action in Vero cells; Vero cells, Shiga toxin protein synthesis inhibition reporter; inhibition, % at 38.7 µM; 290,000 tested, 9.2% active; in the data active means inhibition mostly above about 28%, no sharp cut-off; inactive means mostly below about 43%
Cycloheximide cs – counter-screen for Shiga toxin inhibitors: cycloheximide protein synthesis inhibition | cell reporter, cycloheximide protein synthesis inhibition counterscreen | max response, % | 300,000 tested, 12% active | AID 2314; in the data active means max response mostly above about 13%, no sharp cut-off; inactive means mostly below about 14%; further: read at 38.3 µM for the half of the compounds with a filed dose
Pf growth 96h – inhibits malaria parasite growth, 96 h; P. falciparum luciferase reporter growth, 96 h; 320,000 tested, 6.9% active; Potency, µM (series often up to 28.7 µM), actives largely listed as inhibitors
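Infected RBCs, 2% Hct / 0.05% parasitemia final; luciferase-reporter P. falciparum; cpd 96 h, 37 C, 5% CO2; luciferase detection reagent; luminescence.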
Pf growth 48h – inhibits P. falciparum growth in the first generation, 48 h; 310,000 tested, 5.9% active; AID 504832; Potency, µM (highest dose often 28.7 µM), actives largely listed as inhibitors; P. falciparum luciferase growth in erythrocytes, 48 h
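In quantitative HTS format, infected erythrocytes bearing luciferase-reporter parasites were treated for a single generation at 37 C. Luminescence after adding detection reagent served as the growth measure.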
LASV entry inh – inhibitors of Lassa virus binding or cell entry. Lassa virus pseudotype entry inhibition, cell reporter. Potency, µM (doses to about 37.9 µM), actives largely listed as inhibitors. 300,000 tested, 1.2% active. AID 540256; calls by dose curve; tested in HEK293 cells; further: nearly all actives have a fitted effect of over 50% in size
Numbers stand for hits; i = inactive; ? = inconclusive; nt = no result given; + = active, no number. This is a sample that favours compounds with a hit; in the whole collection about 19% have one here. Unless noted, the call rests on the fitted dose curve; in most records, active means well fitted inhibition curve with a large enough effect; inconclusive means small, poorly fitted or top-dose-only effect, or another doubt; inactive means no such curve, though single readings can be large or run the other way.

SMILES | MARV entry inh | Shiga inhibitor | Cycloheximide cs | Pf growth 96h | Pf growth 48h | LASV entry inh
COc1ccc(CC2(CO)CCN(CC3=CC[C@H]4C[C@@H]3C4(C)C)CC2)cc1 | nt | i | i | i | 7.4µM | nt
CC(C)Nc1ncnc2c1cnn2-c1ccc(Cl)cc1 | nt | 31 | 21 | i | i | nt
O=C(OCc1ccccc1)N1CCOCCOCCN(C(=O)OCc2ccccc2)CCOCCOCC1 | ? | i | i | ? | ? | ?
Cc1ccc(/C=N/NC(=O)c2cccs2)o1 | i | 162 | 40 | i | i | ?
COc1ccccc1CCNC(=O)CCc1c(C)c2cc3c(C)coc3cc2oc1=O | i | nt | nt | nt | nt | i
COc1cc(SC)ccc1C(=O)Nc1ccc(OCC(=O)N2CCOCC2)cc1 | ? | 61 | 17 | i | i | ?
CSc1nsc(SCC(=O)Nc2ccccn2)n1 | i | 42 | 23 | i | i | i
O=C(NC1CCCC1)c1ccccc1OCc1ccccc1 | i | i | i | i | i | i
COCC(=O)Nc1cc(C(=O)NCC(C)C)ccc1Cl | i | i | i | i | i | i
Cc1ccc(NC(=S)NCCO)c(C)c1 | i | i | i | i | i | i
CN(C(=S)NC(=O)c1ccc(Br)o1)c1ccccc1 | ? | 29.7 | i | i | i | ?
Cc1ccc(NC(=O)CN(C)C(=O)CSc2nnc(C)s2)cc1 | i | nt | nt | nt | nt | i
COc1ccnc(CSC(N)=Nc2ccc(F)cc2)c1 | i | 66 | 31 | i | i | i
CCCNC(=O)COC(=O)c1ccc(Cl)c(S(=O)(=O)N2CCCC2)c1 | i | i | i | i | nt | i
CCOC(=O)CC1(NC(=O)c2cc(COc3c(F)cccc3F)on2)CCCCC1 | nt | i | i | ? | i | nt
COc1cc2c(cc1OC)C1(Nc3c-2c(-c2ccccc2)nn3-c2ccccc2)C(=O)Nc2ccccc21 (stereo not given) | ? | i | i | i | nt | i
C=CCOC(=O)CCCC(=O)NC1CCCCC1 | i | + | i | i | i | i
COc1cccc(C(=O)NCC(=O)N/N=C/c2ccc3c(c2)OCO3)c1 | i | 83 | 44 | ? | i | i
C/C(=N/NS(=O)(=O)c1cc(C)ccc1C)c1ccncc1 | nt | i | i | 11.7µM | i | nt
Oc1ccccc1CNc1nc2ccccc2n1CCN1CCCCC1 | nt | i | i | i | 2.9µM | nt
COCCN(C(=S)Nc1ccc(C(C)C)cc1)C(C)c1cccs1 (stereo not given) | nt | i | i | i | ? | nt
CSc1ccccc1NC(=S)NC1CCCC1 | nt | i | i | ? | ? | nt
Cc1ccc(CSC2=Nc3ccccc3C3=NC(CC(=O)NCc4ccc5c(c4)OCO5)C(=O)N23)cc1 (stereo not given) | nt | nt | nt | nt | nt | i
COc1ccc(-c2noc(CN3C(=O)c4ccccc4C3=O)n2)cc1 | i | i | i | i | i | i
CC(C)c1ccc(NC(=O)c2cc([N+](=O)[O-])ccc2N2CCOCC2)cc1 | nt | i | i | i | ? | nt
SMILES | MARV entry inh | Shiga inhibitor | Cycloheximide cs | Pf growth 96h | Pf growth 48h | LASV entry inh
O=C(Nc1ccc(-c2csc(Nc3ccccc3)n2)cc1)c1cccc(C(F)(F)F)c1 | nt | i | i | ? | ? | nt
Nc1cccc2c(=O)c3ccccc3[nH]c12 | ? | i | i | 1.9µM | 1.9µM | i
CCOc1cc(N2CCOCC2)c(OCC)cc1NC(=O)COC(=O)c1ccccc1C | ? | i | i | ? | ? | ?
O=C(CSc1nnc(-c2ccccc2)n1-c1ccccc1)c1cccs1 | i | i | i | i | i | i
COCCNC(=S)Nc1ccc2nc(N3CCN(C)CC3)cc(C)c2c1 | i | i | i | i | i | i
COc1cc2c(cc1OC)CN(CC(=O)Nc1ccc(S(=O)(=O)N3CCCC3)cc1)CC2 | nt | i | i | 13.1µM | i | nt
COc1ccc(NS(=O)(=O)c2ccc(N3CCCC3)c(NC(=S)Nc3cccc(S(=O)(=O)N(C)C)c3)c2)cc1 | i | 63.1 | 33.4 | ? | ? | i
Cc1nn(C)c(C(=O)NNC(=S)NCc2ccco2)c1Br | nt | i | i | i | i | nt
COc1cccc(C2c3[nH]c4ccccc4c3C[C@H]3C(=O)N(CCCOC(C)C)CC(=O)N23)c1 (stereo not given in full) | nt | i | i | ? | i | nt
Cc1onc(-c2c(F)cccc2Cl)c1C(=O)ONC(=O)c1ccco1 | nt | i | i | i | i | nt
O=C(Nc1ccc(OCC(=O)N2CCOCC2)cc1)Nc1cccc(Cl)c1 | i | 39 | 14 | i | i | i
COc1ccc(/C=N/NC(=O)c2cc(-c3ccccc3)nc3ccccc23)c(OC)c1 | nt | i | 18 | i | i | nt
COCc1nc(-c2ccc(-c3ccccc3)nc2OC)no1 | i | 156 | 64 | ? | i | i
CN(C)N1C(N)=C(C#N)C(c2ccc(Cl)cc2)C2=C1CCCC2=O (stereo not given) | ? | i | i | 0.74µM | i | ?
O=C(/C=C/c1ccccc1)NCCSCc1ccccc1Cl | i | i | 11.2 | ? | ? | i
Cc1cnc(CN2CCc3c([nH]c4ccccc34)C2C2CCCCC2)[nH]1 (stereo not given) | ? | i | i | ? | i | i
CCC1=Nc2cc(C(=O)NCCCOC)ccc2Sc2ccccc21 | ? | i | i | i | nt | ?
CCN(CC)CCOc1ccc(C(O)(Cc2ccc(Cl)cc2)c2ccc(C)cc2)cc1 (stereo not given) | nt | i | i | 9.53µM | 13.5µM | nt
CCOc1ccc(NC(=O)CSc2nc(NS(=O)(=O)c3ccc(C)cc3)cc(=O)[nH]2)cc1 | i | i | i | i | i | i
O=C(Nc1ccc(F)cc1)c1ccc(CSc2ccccc2)o1 | i | i | 20.9 | ? | i | ?
COC(=O)c1c(NC(=O)Cc2cccs2)sc2c1CCCC2 | ? | i | 30 | ? | i | ?
CC(C(=O)NCC1CCCCC1)N(C)Cc1ccc(Cl)cc1 (stereo not given) | ? | i | i | i | ? | i
Cn1cc(/C=C/C(=O)N2CCCC(C(=O)c3cccc4ccccc34)C2)cn1 (stereo not given) | nt | i | i | i | i | nt
O=C(Nc1cccc(F)c1)Nc1ccnn1C1CCN(C(=O)c2ccccn2)CC1 | ? | 42 | 23 | i | i | i
Cn1ccnc1SCC(=O)Nc1cccc(Br)c1 | ? | nt | nt | nt | nt | i
SMILES | MARV entry inh | Shiga inhibitor | Cycloheximide cs | Pf growth 96h | Pf growth 48h | LASV entry inh
COc1ccc(C(=O)Nc2cc3c(cc2C(=O)O)OCCCO3)c(OC)c1 | ? | i | i | i | i | i
Cc1cc(=O)n(Cc2ccc(Cl)cc2)c2c1c(C)nn2-c1ccccc1 | nt | nt | nt | nt | nt | i
O=C(O)c1ccc(-c2cccc(Cl)c2)o1 | i | nt | nt | nt | nt | i
CCN(CC)S(=O)(=O)c1ccc(Cl)c(NC(=O)COc2ccc3c(C)cc(=O)oc3c2)c1 | i | i | i | i | i | ?
Cc1ccc(S(=O)(=O)/C(C#N)=C/c2c(N3CCN(C)CC3)nc3ccccn3c2=O)cc1 | i | i | i | i | i | i
CCCN(CCC)C(=O)CP(=O)(c1ccccc1)c1ccccc1 | i | i | i | i | nt | i
CCOc1ccc(C(C(=O)Nc2ccc(F)cc2)N(C(=O)Cn2nnc3ccccc32)C2CC2)cc1 (stereo not given) | i | i | i | 4.7µM | ? | i
O=C(Nc1ccc([N+](=O)[O-])cc1)N1CCc2ccccc2C1 | i | nt | 37.6 | i | ? | i
COc1nc(C)cc(C)c1S(=O)(=O)c1ccccc1C | i | i | i | ? | i | i
